For twelve compounds, outcome and AC50 results are on record in PubChem BioAssay (EPA / NIEHS).

Test [1] in a line: Tanguay_ZF_120hpf_BRAI_legacy: (Legacy) Oregon State University Tanguay Lab 120 Hour Post-fertilization zebrafish Assay for Brain Malformation (AID 2283641). The procedure, abridged: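 Binary brightfield scoring of brain malformation at 120 hpf in Tropical 5D larvae held under static exposure at 28C (0.64% v/v DMSO), non-mortality endpoints skipped if dead. Positive control: 5uM trimethyltin chloride; fit versus DMSO.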

Test [2] is described as follows: Tanguay_ZF_120hpf_SOMI_legacy: (Legacy) Oregon State University Tanguay Lab 120 Hour Post-fertilization zebrafish Assay for Somite Malformation (AID 2283647). Summed up: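 Binary somite-defect scoring at 120 hpf, omitted for embryos that died, in wild-type (Tropical 5D) zebrafish with chorion removed by pronase at 4 hpf; static exposure began 6 hpf, single embryos per well, 28C, 0.64% DMSO; fitted positive versus DMSO.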

The nature of test [3]: Tanguay_ZF_120hpf_PFIN_legacy: (Legacy) Oregon State University Tanguay Lab 120 Hour Post-fertilization zebrafish Assay for Pectoral Fin Malformation (AID 2283648).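 Further: each larva judged yes or no for fin defect by brightfield with dead larvae skipped.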 The procedure, abridged:
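Binary pectoral fin malformation call at 120 hpf by brightfield microscopy; 5D wild-type zebrafish, chorion removed at 4 hpf, one embryo per well from 6 hpf, static exposure at 28C; DMSO (0.64% final) as baseline.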

Test [4] can be described thus: Tanguay_ZF_120hpf_CFIN_legacy: (Legacy) Oregon State University Tanguay Lab 120 Hour Post-fertilization zebrafish Assay for Caudal Fin Malformation (AID 2283649). The procedure, abridged: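 Binary brightfield scoring of caudal fin defects at 120 hpf after static, light-shielded exposure at 28C from 6 hpf. Tropical 5D embryos, chorion removed with pronase at 4 hpf, final DMSO 0.64%.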

The nature of test [5]: Tanguay_ZF_120hpf_PIG_legacy: (Legacy) Oregon State University Tanguay Lab 120 Hour Post-fertilization zebrafish Assay for Pigmentation Malformation (AID 2283650). Summed up: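 Brightfield scoring of pigmentation malformation at 120 hpf, recorded as binary present/absent per larva. Exposure: dechorionated 5D wild-type embryos, one per well, static from 6 hpf at 28C, final DMSO 0.64% (vol/vol). Dead embryos not scored.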

Test [6] is described as follows: Tanguay_ZF_120hpf_CIRC_legacy: (Legacy) Oregon State University Tanguay Lab 120 Hour Post-fertilization zebrafish Assay for Circulatory Malformation (AID 2283651). The procedure, abridged: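 Binary circulatory malformation call at 120 hpf by brightfield imaging of zebrafish larvae; chorion removed at 4 hpf, static exposure from 6 hpf in sealed dark plates at 28C, final DMSO 0.64%; non-mortality endpoints skipped if embryo died.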

Read-out in test [7]: kallikrein-3 (KLK3), KLK3 (gene 354)
As to the kind of experiment: LTEA_HepaRG_KLK3: Life Technologies and Expression Analysis (LTEA) Assay for kallikrein-3 (KLK3) using HepaRG (AID 2283652; active means hit-call score of the fitted dose curve at least 0.9, where 1 is the maximum; inactive means score below 0.9). As to conditions: mRNA level, 48 h; actives raise or lower the signal. Summed up: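 KLK3 transcript levels were measured by TaqMan qRT-PCR with normalisation to three housekeeping genes. HepaRG cultures received chemicals for 48 h at up to 100 uM (half-log, 8 points, 0.5% DMSO vehicle), fitted in both directions against DMSO.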

Read-out in test [8]: solute carrier (SLC22A6), SLC22A6 (gene 9356)
Description: LTEA_HepaRG_SLC22A6: Life Technologies and Expression Analysis (LTEA) Assay for solute carrier (SLC22A6) using HepaRG (AID 2283653; active means hit-call score of the fitted dose curve at least 0.9, where 1 is the maximum; inactive means score below 0.9). Conditions: mRNA level, 48 h; actives raise or lower the signal. Summed up: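 SLC22A6 transcript was measured by TaqMan qRT-PCR, normalized to three housekeeping genes, after 48 h duplicate exposure of HepaRG cells (100 uM top, half-log steps, 0.5% DMSO); bidirectional fit against vehicle.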

Test [9] is described as follows: Tanguay_ZF_120hpf_SWIM_legacy: (Legacy) Oregon State University Tanguay Lab 120 Hour Post-fertilization zebrafish Assay for Swim Bladder Malformation (AID 2283654).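 Further: swim bladder malformation in each larva scored yes or no under brightfield.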 Summed up:
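Tropical 5D embryos dechorionated at 4 hpf; 1 embryo/well from 6 hpf; static, sealed, dark exposure at 28C until 120 hpf; final DMSO 0.64%; 5uM trimethyltin chloride positive control; swim bladder defect recorded yes/no; dead embryos not scored.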

The nature of test [10]: Tanguay_ZF_120hpf_TRUN_legacy: (Legacy) Oregon State University Tanguay Lab 120 Hour Post-fertilization zebrafish Assay for Truncated Body (AID 2283655). The procedure, abridged:
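Binary presence/absence of truncated body is recorded at 120 hpf by brightfield, with non-mortality endpoints skipped after death. Exposure is static from 6 hpf in sealed dark plates at 28C, using dechorionated wild-type zebrafish, 0.64% DMSO.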

A short description of test [11]: Tanguay_ZF_120hpf_NC_legacy: (Legacy) Oregon State University Tanguay Lab 120 Hour Post-fertilization zebrafish Assay for Notochord and Tail Malformation (AID 2283656). The procedure, abridged: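 Binary scoring of notochord distortion by brightfield microscopy; embryos dying were not scored. Wild-type Tropical 5D embryos, chorion removed, exposed singly and statically from 6 to 120 hpf, 28C, sealed, 0.64% DMSO.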

Read-out in test [12]: solute carrier (SLC10A1), SLC10A1 (gene 6554)
Description: LTEA_HepaRG_SLC10A1: Life Technologies and Expression Analysis (LTEA) Assay for solute carrier (SLC10A1) using HepaRG (AID 2283657; active means hit-call score of the fitted dose curve at least 0.9, where 1 is the maximum; inactive means score below 0.9). As to conditions: mRNA level, 48 h; actives raise or lower the signal. The procedure, abridged: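 HepaRG, 48 h exposure, 8-pt half-log curve from 100 uM in 0.5% DMSO, duplicates. Read-out: TaqMan qRT-PCR of SLC10A1 mRNA, normalized to three housekeeping genes. Gain/loss fit vs DMSO baseline.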

Read-out in test [13]: matrix metalloproteinase-1 (MMP1), MMP1 (gene 4312)
Description: LTEA_HepaRG_MMP1: Life Technologies and Expression Analysis (LTEA) Assay for matrix metalloproteinase-1 (MMP1) using HepaRG (AID 2283658; active means hit-call score of the fitted dose curve at least 0.9, where 1 is the maximum; inactive means score below 0.9). Conditions: mRNA level, 48 h; actives raise or lower the signal. Summed up: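 qRT-PCR (TaqMan, Fluidigm arrays) of MMP1 transcript, normalized against three housekeeping genes and fitted in both directions relative to 0.5% DMSO vehicle. Human HepaRG cultures received duplicate 48 h exposures across 8 points, highest 100 uM with half-log steps.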

Read-out in test [14]: Broad substrate specificity ATP-binding cassette transporter ABCG2 (Homo sapiens) (UniProt Q9UNQ0)
As to the kind of experiment: CLD_ABCG2_6hr: CellzDirect (CLD) Gene Expression Assay for ABC Transporter (ABCG2) at 6 hours (AID 2283660). Summed up:
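ABCG2 mRNA induction measured by qNPA chemiluminescence in human primary hepatocyte cultures, 6 h post-dose. Chemicals tested at several concentrations against a 0.2% DMSO vehicle; positive-direction fit relative to DMSO.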

In test [15] the test system is Thyroperoxidase (TPO), gene 54314. As to the kind of experiment: CCTE_Simmons_AUR_rTPO: CCTE's Amplex UltraRed Assay for Thyroperoxidase (TPO) Inhibition, Simmons Lab (AID 2283662).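 Further: potency for loss of signal meaning inhibition of peroxidase activity.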 The procedure, abridged: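 Endpoint is decreased Amplex UltraRed fluorescence after a 30-min, 37C reaction of rat thyroid microsomes with 300 uM H2O2. Eight test concentrations (5 nM–87.5 uM final) in 0.5% DMSO, three biological replicates each.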

Read-out in test [16]: sulfotransferase (SULT2A), SULT2A1 (gene 6822)
As to the kind of experiment: CLD_SULT2A_6hr: CellzDirect (CLD) Gene Expression Assay for sulfotransferase (SULT2A) at 6 hours (AID 2283669).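 Further: hits raise transcript level above the DMSO vehicle baseline.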 Summed up: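 Measured 6 h after dosing, SULT2A1 mRNA in human hepatocyte lysates was quantified by S1 nuclease protection with chemiluminescent detection. Increases fitted against 0.2% DMSO vehicle baseline; phase-contrast cytotoxicity recorded yes/no.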

Test [17] is described as follows: Tanguay_ZF_120hpf_TR_legacy: (Legacy) Oregon State University Tanguay Lab 120 Hour Post-fertilization zebrafish Assay for Touch Response (AID 2283667). Summed up:
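Binary touch-response call at 120 hpf, analysed as gain of signal versus DMSO baseline. Wild-type 5D larvae, static exposure at 28C, 0.64% DMSO final; 5uM trimethyltin chloride as positive control.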

Read-out in test [18]: organic anion transporter (SLCO1B1), SLCO1B1 (gene 10599)
As to the kind of experiment: CLD_SLCO1B1_6hr: CellzDirect (CLD) Gene Expression Assay for organic anion transporter (SLCO1B1) at 6 hours (AID 2283668).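 Further: active means mRNA induction above DMSO baseline.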 Summed up: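 SLCO1B1 mRNA induction measured 6 h after dosing by quantitative nuclease protection with chemiluminescent read-out, in human primary hepatocyte cultures given chemicals at several concentrations (vehicle 0.2% DMSO). Increase over DMSO baseline fitted; morphology-based cytotoxicity annotated yes/no.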

Read-out in test [19]: xenobiotic metabolism (CYP1A2), CYP1A2 (gene 1544)
As to the kind of experiment: CLD_CYP1A2_6hr: CellzDirect (CLD) Gene Expression Assay for xenobiotic metabolism (CYP1A2) at 6 hours (AID 2283663). The procedure, abridged:
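mRNA levels quantified by quantitative nuclease protection assay with chemiluminescence, 6 h after dosing human primary hepatocyte cultures (two donors) across several concentrations, vehicle 0.2% DMSO. Induction fitted upward versus DMSO; phase-contrast cytotoxicity annotated.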

Where “and” joins values, the source holds several entries; their conditions need not be identical. Equal entries are not always repeated. Records with an inconclusive call do not appear. A structure can be active in one record and inactive in another. Calls of active or inactive are those of the source. How the source made its calls, unless noted: active means hit-call score of the fitted dose curve at least 0.9, where 1 is the maximum; inconclusive means response in the unintended direction; inactive means score below 0.9.

Sequence of Broad substrate specificity ATP-binding cassette transporter ABCG2 (Homo sapiens) (Q9UNQ0 whole entry, looked up): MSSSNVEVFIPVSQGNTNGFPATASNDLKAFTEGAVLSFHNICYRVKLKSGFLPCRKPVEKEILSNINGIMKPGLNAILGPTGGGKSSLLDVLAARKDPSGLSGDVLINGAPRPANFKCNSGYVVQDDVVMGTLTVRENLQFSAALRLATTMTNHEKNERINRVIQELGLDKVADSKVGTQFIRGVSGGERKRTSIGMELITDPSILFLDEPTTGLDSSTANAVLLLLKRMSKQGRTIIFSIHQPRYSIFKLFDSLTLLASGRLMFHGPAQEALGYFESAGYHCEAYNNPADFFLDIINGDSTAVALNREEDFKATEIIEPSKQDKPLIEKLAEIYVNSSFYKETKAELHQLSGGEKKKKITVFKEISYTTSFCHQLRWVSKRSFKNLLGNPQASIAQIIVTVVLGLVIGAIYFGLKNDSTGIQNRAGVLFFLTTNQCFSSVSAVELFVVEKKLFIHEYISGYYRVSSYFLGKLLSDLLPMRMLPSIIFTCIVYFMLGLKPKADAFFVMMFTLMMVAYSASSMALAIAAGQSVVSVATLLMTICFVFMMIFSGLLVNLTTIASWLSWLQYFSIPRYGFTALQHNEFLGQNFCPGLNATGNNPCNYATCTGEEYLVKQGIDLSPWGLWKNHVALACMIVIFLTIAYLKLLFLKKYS

Broadly, the AC50 is the concentration at which the activity in the assay is half-maximal. For the compound `CCCCOCCOCCOCc1cc2c(cc1CCC)OCO2`, the compound was called inactive in test [1], in test [2], in [3], in test [5], in test [6] and in test [7]. Further, the compound was classed as inactive in test [8], in test [9], in [11], in test [13], in [14] and in [16]. Also, the AC50 in [4] is 10.7 µM (active); in test [10], 48 µM (active); in test [12], 67.7 µM (active); in test [15], 34.2 µM (active).
For the compound `CC(C)CCCCCCc1ccc(O)cc1`, the call in [1], in test [2], in test [3], in [4], in test [5] and in test [6] was inactive. The result in test [9], in test [10], in test [11] and in test [17] was inactive. The AC50 in test [15] is 20.6 µM (active).
Turning to `CC(C)(c1ccc(O)cc1)c1ccc(O)cc1`, the concentration at half-maximal activity (AC50) in test [1] was 41.6 µM (active) and 39.4 µM (active); in test [2] it was 44.3 µM (active) and 36.4 µM (active); in test [3] it was 29.8 µM (active) and 37.2 µM (active); in test [4], 35.2 µM (active); in test [5], 42 µM (active) and 36.8 µM (active); in [6], 36.7 µM (active). Besides, the AC50 in test [9] is 37.5 µM (active); in test [10], 25.9 µM (active) and 43.8 µM (active). The outcome in test [1], in test [2], in test [3], in test [4], in test [6] and in test [9] was inactive. The compound was classed as inactive in [10], in test [11], in test [14] and in [16].
In the case of `Cc1nn(C)c(Oc2ccccc2)c1C=NOCc1ccc(C(=O)OC(C)(C)C)cc1`, the call in [1], in [2], in test [3], in test [4], in test [5] and in test [6] was inactive. The outcome in [9], in test [10], in test [14] and in test [16] was inactive.
Turning to `CCCN(CCC)c1c([N+](=O)[O-])cc(C(F)(F)F)c(N)c1[N+](=O)[O-]`, the compound was called inactive in test [1], in test [2], in [3], in [4], in [5] and in test [6]. The compound was classed as inactive in test [9], in [18] and in test [16].
As for `O=C(c1ccc(O)cc1O)c1ccc(O)cc1O`, the outcome in [1], in test [2], in test [3], in [4], in [6] and in [10] was inactive. Moreover, the compound was called inactive in test [11]. In addition, in test [15], the concentration at half-maximal activity (AC50) is 0.19 µM (active).
On to `CCCN(CCC)C(=O)SCC`, for which the compound was classed as inactive in [1], in [2], in test [3], in test [4], in test [5] and in test [9]. Moreover, the outcome in [10], in test [11], in test [14], in [18] and in test [16] was inactive.
In the case of `CCOC(=O)C(C)Oc1ccc(Oc2cnc3cc(Cl)ccc3n2)cc1` (configuration not stated), the result in test [1], in test [2], in test [3], in test [4], in test [5] and in test [6] was inactive. Moreover, the outcome in test [9], in [10], in test [11] and in [14] was inactive.
With `COC(=O)c1ccc(I)cc1S(=O)(=O)NC(=O)Nc1nc(C)nc(OC)n1`, the result in [1], in test [2], in [3], in test [4], in [5] and in test [6] was inactive. The compound was classed as inactive in [9], in test [10], in [11], in test [14], in test [18] and in [16].
As for `S=C(S)NCCNC(=S)S.[Mn+2].[S-]C([S-])=NCCN=C([S-])[S-].[Zn+2]`, the outcome in [1], in test [2], in test [3], in test [4], in test [5] and in [6] was inactive. Moreover, the call in test [8], in test [9], in test [10], in test [11], in [14] and in test [18] was inactive. Moreover, in test [16], the outcome was inactive. Further, in test [12], the AC50 is 1.74 µM (active).
Take `Oc1ccc(C(c2ccc(O)cc2)C(Cl)(Cl)Cl)cc1`: the call in [1], in [3], in test [4], in [11] and in test [16] was inactive. The AC50 in [2] was 86.3 µM (active); in test [5], 202 µM (active); in test [6], 202 µM (active); in test [9] it was 202 µM (active); in test [10], 69.5 µM (active); in test [15] it was 4.87 µM (active).
As for `OB(O)O`, the call in test [1], in test [2], in test [3], in [4], in test [5] and in test [6] was inactive. Moreover, the compound was classed as inactive in [9], in test [10], in test [11], in test [14], in test [19] and in test [18].
